Most compounds without a hit are left out; they make up all but 4.4% or so of the library.
HPGD inh: inhibitors of human 15-hydroxyprostaglandin dehydrogenase (HPGD); 4.3% of 150,000 active; purified HPGD, NADH fluorescence kinetic, PGE2 substrate; Potency, µM, for the others: top-dose activity change, negative = inhibition, usual class: inhibitors; AID 894; active = well fitted inhibition curve with a large enough effect, not every such curve was filed as active; inconclusive = small, poorly fitted or top-dose-only effect, or another doubt; inactive = no such curve, though single readings can be large or run the other way
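20 nM HPGD preincubated 15 min at room temperature with compound in 50 mM Tris-HCl pH 8, 0.01% Tween 20. Started with 1 mM NAD+ and 30 uM prostaglandin E2; NADH fluorescence (360/450 nm) read 5 times over 30-s intervals, last minus first.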
12-hLO inh: blocks human 12-lipoxygenase activity | 0.12% of 150,000 active | purified 12-hLO, xylenol orange hydroperoxide absorbance | Potency, µM (titrated, usually from 57.1 µM), inactives show top-dose activity change, negative = inhibition, usual class: inhibitors | P18054; also: nearly all actives have a fitted effect of over 55% in size
Target sequence (P18054 whole entry, looked up): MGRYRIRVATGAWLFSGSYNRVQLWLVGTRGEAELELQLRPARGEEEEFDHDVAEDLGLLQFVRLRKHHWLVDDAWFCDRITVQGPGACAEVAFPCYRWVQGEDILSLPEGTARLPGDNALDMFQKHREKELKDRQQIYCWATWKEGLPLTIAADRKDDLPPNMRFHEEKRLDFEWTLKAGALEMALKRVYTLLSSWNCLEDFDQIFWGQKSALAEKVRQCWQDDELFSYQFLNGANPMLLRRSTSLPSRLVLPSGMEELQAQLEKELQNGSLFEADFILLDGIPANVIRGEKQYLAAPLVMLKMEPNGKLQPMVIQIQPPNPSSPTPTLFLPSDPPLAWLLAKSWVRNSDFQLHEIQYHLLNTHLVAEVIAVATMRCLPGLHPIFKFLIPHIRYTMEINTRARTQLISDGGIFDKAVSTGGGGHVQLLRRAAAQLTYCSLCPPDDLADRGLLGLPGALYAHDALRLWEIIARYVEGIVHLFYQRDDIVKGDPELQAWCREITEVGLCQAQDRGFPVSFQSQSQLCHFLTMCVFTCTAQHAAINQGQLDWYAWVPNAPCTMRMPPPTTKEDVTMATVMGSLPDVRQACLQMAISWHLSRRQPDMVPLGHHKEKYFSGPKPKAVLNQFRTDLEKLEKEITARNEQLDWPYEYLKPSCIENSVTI
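Hydroperoxide formation by human 12-lipoxygenase from 40 uM arachidonic acid was followed colorimetrically via ferric-xylenol orange complex, using the 573/405 nm absorbance ratio. Enzyme concentration was 150 nM, with 30 min reaction at room temperature.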
p53ts 39C tox: p53ts cell cytotoxicity, nonpermissive temperature. Potency, µM (titrated, usually from 46.1 µM), inactives show at the top dose activity change, negative = cell killing, usual class: cytotoxic. AID 902. H1299-p53A138V viability at 39C, ATP luminescence, 24 h. 1.5% of 130,000 active; also: nearly all actives have a fitted effect of over 55% in size
p53ts 32C tox: p53ts cell cytotoxicity, permissive temperature | H1299-p53A138V at 32C, ATP luminescence viability, 24 h | Potency, µM (top dose mostly 46.1 µM), inactives show top-dose activity change, negative = cytotoxicity, actives largely listed as cytotoxic | 0.93% of 130,000 active | AID 924;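 also: 0% = DMSO and -100% = full killing by reference compound; nearly all actives have a fitted effect of over 55% in size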
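H1299-p53 A138V cells (temperature-sensitive p53) exposed 24 h to up to 46 uM compound at 32C, where p53 is wild-type in conformation. Viability read as ATP luminescence and normalised to DMSO and 100 uM tamoxifen. AC50 fitted with the Hill equation.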
Starred values were filed as active, the others as inactive; [ ] = remark or other dose. Unless noted, calls follow the shape of the dose curve; as a rule, active = well fitted curve in the direction sought with a large enough effect; inconclusive = small, poorly fitted or top-dose-only effect, or another doubt; inactive = no such curve, though single readings can be large; an effect the other way counts as inactive or inconclusive. Unless noted, % is scaled to controls: 0 for no effect and ±100 for the full control effect; potency is read from the fitted curve at half-maximal effect.

`COc1ccc(NC(=O)CCc2nc3c(C)nn(-c4ccc(C)cc4)c3n(C)c2=O)c(OC)c1` gave p53ts 39C tox -6.3% and p53ts 32C tox 3.1%.
For O=C(Cc1coc2ccc3ccccc3c12)N1CCCC1 the results were HPGD inh 12.6µM*, 12-hLO inh 1.4%, p53ts 39C tox -4.4% and p53ts 32C tox -1.1%.
For CCN(CC)C(=O)c1ccc(C(=O)c2ccccc2)cc1 the results were HPGD inh 1µM* and 12-hLO inh 6.8%.
`COc1ccc(-n2c(SCC(=O)c3ccc(Cl)cc3)nc3c([nH]c4ccccc43)c2=O)cc1` gave p53ts 39C tox -22.1% and p53ts 32C tox 0.2%.
For CCOC(=O)c1c(NC(=O)c2cccs2)sc(CC)c1-c1cccs1 the results were HPGD inh inconclusive and 12-hLO inh -2.8%.
N#Cc1c(-c2ccc(Br)cc2)nc2n(c1=O)CCCS2 was read as HPGD inh 28.2µM* and 12-hLO inh -1.9%.
`O=C(c1cc(-c2ccc(F)cc2)on1)N1CCCC1` gave 12-hLO inh -7.4%, p53ts 39C tox 10µM* and p53ts 32C tox 15.8µM*.
`COc1ccc(C2c3cc(OC)c(OC)cc3Cc3c4cc(OC)c(OC)cc4cc[n+]32)cc1OC` (stereo unspecified) gave HPGD inh -9.8%.
For O=C(CCCOc1ccc(Cl)cc1Cl)NCC1CCCO1 (stereo unspecified) the results were HPGD inh 11.2µM*, 12-hLO inh 0.4%, p53ts 39C tox -2.6% and p53ts 32C tox 0.4%.
Screening Cn1ccc2cc3c(cc21)CCN3C(=O)Nc1cccnc1 returned HPGD inh -8.1%, 12-hLO inh -6.4%, p53ts 39C tox 10µM* and p53ts 32C tox 10µM*.
Screening O=C(c1cccn1-c1nnc(N2CCCC2)s1)N1CCN(c2ccccc2)CC1 returned p53ts 39C tox -11.9% and p53ts 32C tox 0.8%.
Screening CSc1ccccc1C(=O)NC1CCCCC1 returned HPGD inh -22.1% and 12-hLO inh -3.5%.
Screening CCN(CC)C(=O)C1CCCN(c2ncnc3c2c(-c2ccccc2)cn3-c2cccc(C)c2)C1 (stereo unspecified) returned p53ts 39C tox inconclusive and p53ts 32C tox 29.6%.
Screening c1ccc(CN2CCN(c3nc4ccccc4n4cnnc34)CC2)cc1 returned HPGD inh 14.1µM*, 12-hLO inh 10.5%, p53ts 39C tox -0.9% and p53ts 32C tox -12.7%.
Screening CCOC(=O)c1ccc(CN(Cc2ccc(Br)cc2)S(=O)(=O)c2cccc(C(F)(F)F)c2)cc1 returned p53ts 39C tox -26.9% and p53ts 32C tox 4.3%.
Cc1ccccc1Cn1c(CN2CCc3ccccc3C2)nc2c1c(=O)n(C)c(=O)n2C was read as HPGD inh -1.4%, 12-hLO inh -2.9%, p53ts 39C tox 14.4% and p53ts 32C tox 8.4%.
`COc1cccc(-c2cc(=O)c3cc(O)ccc3o2)c1` gave HPGD inh -14.7%, 12-hLO inh -7.7%, p53ts 39C tox 12.6µM* and p53ts 32C tox inconclusive.
Cc1ccc(Cl)cc1N1CCN(c2ncnc3c2nc2n3CCCC2)CC1 was read as p53ts 32C tox 0.2%.
Screening O=C(Oc1csc(=S)n1C(=O)c1ccccc1)c1ccccc1 returned HPGD inh 4.47µM* and 12-hLO inh 0.0%.
`C=CCNC(=O)c1ccc(C)cc1Cl` gave HPGD inh 3.98µM*, 12-hLO inh 7.2%, p53ts 39C tox -0.9% and p53ts 32C tox -8.0%.
Cc1nc2ccccc2c2oc(C(=O)N3CCc4ccccc4C3)cc12 was read as HPGD inh -9.7%, 12-hLO inh -4.2%, p53ts 39C tox 20µM* and p53ts 32C tox inconclusive.
For O=C(CSc1nnc2ccc3ccccc3n12)c1ccc(F)cc1 the results were p53ts 39C tox -27.4% and p53ts 32C tox inconclusive.
Screening O=C(NNC(=S)NCc1ccco1)c1cccs1 returned 12-hLO inh 1.5%.
For C[C@@H]1CC2(OC(O)[C@]3(C)O[C@H]23)O[C@H]2C[C@@]3(C)[C@@H]4CC[C@H]5C(C)(C)C(O[C@@H]6OC[C@@H](O)[C@H](O)[C@H]6O)CC[C@@]56C[C@@]46CC[C@]3(C)[C@@H]12 (stereo partly specified) the results were HPGD inh -0.2%, 12-hLO inh -3.4%, p53ts 39C tox -4.5% and p53ts 32C tox 10.4%[1.84 µM].
For O=C(c1ccco1)n1c(=S)nc2ccccn21 the results were HPGD inh 11.2µM*, 12-hLO inh -4.5%, p53ts 39C tox -10.6% and p53ts 32C tox -4.0%.
Cc1nnc2c3ccccc3nc(N3CCN(c4ccccc4)CC3)n12 was read as p53ts 39C tox 8.6% and p53ts 32C tox -5.2%.

Screening results as filed in PubChem.
